15 compounds from PubChem BioAssay (NCI) can be followed below.

About 83,000 compounds went through this panel and 20% of them were active in at least one assay; those are over-represented in the sample as a whole.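 Percent growth is the endpoint: 0 to 100 indicates growth inhibition (40 means 60% inhibition), 0 means no net growth, and negative values indicate cell death.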 A number with no mark means an inactive call. Calls of active or inactive are those of the source. The calls were made as follows: active = growth percent below 10; inactive = the rest.

Among the test systems are HCT-15 colon; HT29 colon; SNB-75 CNS; SNB-19 CNS; U251 CNS; PC-3 prostate; SK-MEL-5 melanoma; SK-MEL-28 melanoma; UACC-62 melanoma; LOX IMVI melanoma.
What all share (test): NCI-60 one-dose screen, 48 h (100 = growth as untreated, 0 = no growth, -100 = all killed)
Common to all, as to settings: 10 µM unless noted

For `C=C(C)[C@@H]1CC[C@]2(C(=O)O)CC[C@]3(C)[C@H](CC[C@@H]4[C@@]5(C)C/C(=C/c6ccc(OC)cc6)C(=O)C(C)(C)[C@@H]5CC[C@]43C)[C@@H]12`, the growth with HCT-15 colon is 5.16% (active); with HT29 colon, 16%; in the assay with SNB-75 CNS it was 27.2%; in the assay on SNB-19 CNS it was 32.3%; in the assay with U251 CNS, 25.4%; in the assay on PC-3 prostate, 15.5%. In addition, the growth was 6.21% (active) with SK-MEL-5 melanoma and 41.3% in the assay on SK-MEL-28 melanoma.

For `CCN1CCN(C(=O)[C@@]2(C)CC[C@]3(C)CC[C@]4(C)C(=CC(=O)[C@@H]5[C@@]6(C)CC[C@H](OC7C[C@@H](O)[C@@H](O)C(C)O7)C(C)(C)[C@@H]6CC[C@]54C)[C@@H]3C2)CC1` (stereo partly specified), the growth in the assay on HCT-15 colon is 34.2%; in the assay on HT29 colon, 1.72% (active); in the assay with SNB-75 CNS, 86.7%; with SNB-19 CNS it was 39%; with U251 CNS it was 10.3%; with PC-3 prostate, 42.1%. In addition, the growth in the assay on SK-MEL-5 melanoma was -5.54% (active); with SK-MEL-28 melanoma, -7.89% (active).

Regarding `CCN1CCN(C(=O)[C@]23CCC(C)(C)C[C@@H]2C2=CC[C@@H]4[C@@]5(C)C/C(=C/c6ccncc6)C(=O)C(C)(C)[C@@H]5CC[C@@]4(C)[C@]2(C)CC3)CC1`, the growth is -63.9% (active) in the assay on HCT-15 colon; -39.8% (active) with HT29 colon; 25% in the assay with SNB-75 CNS; -16.1% (active) with SNB-19 CNS; -77.2% (active) with U251 CNS; -5% (active) in the assay with PC-3 prostate. Further, the growth is -98.8% (active) in the assay with SK-MEL-5 melanoma and -82.5% (active) with SK-MEL-28 melanoma.

With `Cn1cc(-c2nc(-c3c[nH]c4ncccc34)cs2)c2ccccc21`, the growth with HCT-15 colon is 64.3%; in the assay with HT29 colon, 88.2%; in the assay on SNB-75 CNS it was 77.6%; with SNB-19 CNS it was 92.8%; in the assay with U251 CNS, 96.6%; in the assay on PC-3 prostate, 80.6%. Further, the values for the growth in the assay on SK-MEL-5 melanoma and with SK-MEL-28 melanoma were 94.2% and 105%, respectively.

`CCN(CC)c1ccc(/C=C/c2cc(C)c3ccccc3n2)cc1`: the growth is 29.8% in the assay with HCT-15 colon; 8.05% (active) in the assay with HT29 colon; 42.7% in the assay with SNB-75 CNS; 59.7% in the assay on SNB-19 CNS; 43% in the assay with U251 CNS; 65% in the assay on PC-3 prostate. Further, the growth is 38.4% with UACC-62 melanoma, 52.2% with LOX IMVI melanoma and 55.1% in the assay with SK-MEL-28 melanoma.

`COc1ccc(C(=O)c2ccc(C)cc2)c(OC)c1OC`: the growth is 50.1% with HCT-15 colon; 27% in the assay on HT29 colon; 64.7% with SNB-75 CNS; 79.4% in the assay on SNB-19 CNS; 60.9% with U251 CNS; 86.9% in the assay on PC-3 prostate. Also, the results for the growth in the assay with UACC-62 melanoma, in the assay on LOX IMVI melanoma and in the assay on SK-MEL-28 melanoma were 67.6%, 83.6% and 85%, respectively.

For `Nc1ccc(Br)cn1`, the growth in the assay on HCT-15 colon was 102%; in the assay with HT29 colon, 104%; with SNB-75 CNS it was 87.3%; in the assay on SNB-19 CNS it was 107%; in the assay with U251 CNS, 108%; in the assay with PC-3 prostate, 98.9%. For the same compound, the results for the growth in the assay on SK-MEL-5 melanoma and in the assay with SK-MEL-28 melanoma were 100% and 107%, respectively.

In the case of `COC(=O)CNc1nc(N(C)O)nc(N(C)O)n1`, the growth with HCT-15 colon was 30.4%; in the assay on HT29 colon it was 41.7%; in the assay with SNB-75 CNS it was 96.4%; in the assay on SNB-19 CNS it was 47.6%; in the assay with U251 CNS, 36.5%; with PC-3 prostate it was 37.9%. For the same compound, the figures for the growth with UACC-62 melanoma, with LOX IMVI melanoma and in the assay with SK-MEL-28 melanoma were 42.9%, 33.4% and 42%, respectively.

`O=C1c2cc3c(cc2-c2c1c1ccc(Cl)cc1c(=O)n2C[C@H](O)[C@@H](O)[C@H](O)CO)OCO3`: the growth was 0.364% (active) in the assay on HCT-15 colon; -14.4% (active) in the assay with HT29 colon; -1.89% (active) in the assay with SNB-75 CNS; 7.77% (active) in the assay with SNB-19 CNS; -26.9% (active) in the assay with U251 CNS; 12.7% with PC-3 prostate. For the same compound, the figures for the growth in the assay on UACC-62 melanoma, in the assay on LOX IMVI melanoma and with SK-MEL-28 melanoma were -86.9% (active), -18.5% (active) and -18.8% (active), respectively.

With `CC(=O)Cc1nsc(NC(=O)c2ccoc2COc2ccccc2)n1`, the growth was 105% in the assay with HCT-15 colon; 107% with HT29 colon; 99.4% with SNB-75 CNS; 93.6% with SNB-19 CNS; 96.5% in the assay with U251 CNS; 89.9% with PC-3 prostate. Further, the results for the growth in the assay with SK-MEL-5 melanoma and in the assay on SK-MEL-28 melanoma were 101% and 103%, respectively.

Turning to `COc1ccc(-n2c(/C=C/c3ccc(O)c(OC)c3)cc(/C=C/c3ccc(O)c(OC)c3)nc2=O)cc1`, the growth in the assay on HCT-15 colon is 59%; in the assay with HT29 colon it was -59.1% (active); in the assay on SNB-75 CNS, 54.5%; in the assay on SNB-19 CNS it was 69.9%; in the assay with U251 CNS it was 32.4%; in the assay with PC-3 prostate, 53.7%. The figures for the growth in the assay with UACC-62 melanoma, in the assay with LOX IMVI melanoma and in the assay with SK-MEL-28 melanoma were 68.1%, 13% and 58.5%, respectively.

Take `CC1(C)NCCC[C@]2(C)[C@H]3CC[C@@H]4[C@H]5[C@H](C(=O)/C=C/c6ccccn6)CC[C@]5(CO)CC[C@@]4(C)[C@]3(C)CC[C@@H]12`: the growth in the assay with HCT-15 colon is -4.7% (active); in the assay on HT29 colon, -13.5% (active); with SNB-75 CNS, 105%; with SNB-19 CNS, 77.6%; with U251 CNS, -21.6% (active); in the assay on PC-3 prostate, 22.2%. For the same compound, the growth in the assay with SK-MEL-5 melanoma was 56.3%; in the assay with SK-MEL-28 melanoma, 88.3%.

Turning to `CC1(C)c2ccccc2C(=O)C1(Br)Cc1ccccc1` (stereo unspecified), the growth in the assay on HCT-15 colon was 71.3%; in the assay on HT29 colon, 67.4%; in the assay on SNB-75 CNS it was 78.8%; in the assay on SNB-19 CNS, 81.1%; with U251 CNS, 91%; with PC-3 prostate it was 77.4%. The results for the growth in the assay with UACC-62 melanoma, in the assay with LOX IMVI melanoma and in the assay on SK-MEL-28 melanoma were 78.3%, 78.7% and 95.8%, respectively.

Take `Cc1nc([P+](c2ccccc2)(c2ccccc2)c2ccccc2)c(Sc2sc(-c3ccccc3)nc2[P+](c2ccccc2)(c2ccccc2)c2ccccc2)o1`: the growth in the assay on HCT-15 colon is 30.2%; in the assay on HT29 colon it was 4.54% (active); with SNB-75 CNS, -3.87% (active); with SNB-19 CNS it was 16.2%; in the assay with U251 CNS, 14.3%; with PC-3 prostate, 3.44% (active). Also, the growth in the assay on SK-MEL-5 melanoma was -17.1% (active); in the assay on SK-MEL-28 melanoma it was 54.5%.

In the case of `NC1=NN(c2ccccc2)C(=O)/C1=C/c1ccc(Cl)cc1`, the growth in the assay on HCT-15 colon was 99.4%; with HT29 colon it was 102%; in the assay on SNB-75 CNS, 105%; with SNB-19 CNS, 96.9%; in the assay on U251 CNS, 98.1%; with PC-3 prostate, 82.8%. The growth in the assay on SK-MEL-5 melanoma is 101%; in the assay with SK-MEL-28 melanoma, 95%.
